# Screening results: PubChem, National Center for Advancing Translational Sciences (NCATS)
# Sampled rows, rich in hits. Any-hit rate of the full collection: about 9.4%.
# IMPase cell inh: IMPase inhibition in cells | P97697 | AID 901 | CHO-M1 cells, IP1 accumulation, HTRF TR-FRET ratio | inhibition (IP1 accumulation), % at 46.1 µM | 120,000 tested, under 10 active; active = well fitted curve in the direction sought with a large enough effect in the signal ratio, not every such curve was filed as active; inconclusive = small, poorly fitted or top-dose-only effect, or a change in a side signal; inactive = no such curve, though single readings can be large or run the other way; the % refers to the signal ratio;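 also: cells stimulated with carbachol in lithium chloride buffer; plate controls were DMSO basal wells for no effect and reference inhibitor wells for full effect; higher means more IMPase inhibition seen as more IP1 and lower FRET ratio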
#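 The IP-One HTRF competitive assay in carbachol-stimulated CHO-M1 cells quantifies cellular IP1. Compounds spanned up to 46 uM final, and activity is expressed as AC50 from concentration-response fits of the ratio and donor data.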
# IMPase Li inh: membrane-permeable IMPase blocker, potentiated with lithium. AID 1457. 210,000 tested, 0.35% active. Potency, µM (top dose mostly 59.4 µM), for the others: at the highest dose activity, negative = IMPase inhibition, usual class: inhibitors. CHO-M1 cells, IP1 TR-FRET (IP-One), carbachol + lithium;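 also: IP1 builds up when IMPase is blocked and the TR-FRET signal falls; potency is read from the fitted curve at half-maximal effect; plate controls were basal vehicle for no effect and high inhibitor control for full effect; nearly all actives have a fitted effect of over 50% in size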
#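 Lithium-sensitised IP1 accumulation assay; M1-expressing CHO cells treated 30 min at 37C with compound. Competitive antibody detection by time-resolved FRET followed a 10 min room-temperature lysis step.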
# HttQ103 aggreg: reduces HttQ103-GFP aggregates in PC12 cells; 220,000 tested, 1.1% active; Potency, µM (top dose mostly 46.1 µM), for inactives: at the highest dose activity change, negative = inhibition, hits mostly inhibitors; PC12 HttQ103-GFP aggregates, Acumen cytometry, 40 h; also: potency is read from the fitted curve at half-maximal effect; % is scaled to controls: 0 for no effect and ±100 for the full control effect; nearly all actives have a fitted effect of over 60% in size
#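 Quantitative HTS on tebufenozide-induced (100 nM) PC12 cells stably expressing polyQ103 Huntingtin exon 1–GFP. Reduction of bright GFP aggregates, detected by laser scanning cytometry after lysis, identified actives across the titration.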
# ALDH1A1 block: blocks purified human ALDH1A1 activity; Potency, µM (doses to about 75.3 µM), without a hit: at the highest dose activity, negative = inhibition, actives largely listed as inhibitors; Purified ALDH1A1, NADH fluorescence, propionaldehyde substrate; P00352; 220,000 tested, 7.3% active; active = well fitted inhibition curve with a large enough effect, not every such curve was filed as active; inconclusive = small, poorly fitted or top-dose-only effect, or another doubt; inactive = no such curve, though single readings can be large or run the other way;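 also: potency is read from the fitted curve at half-maximal effect; plate controls were no enzyme wells and a reference inhibitor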
# Target sequence (P00352 whole entry, looked up): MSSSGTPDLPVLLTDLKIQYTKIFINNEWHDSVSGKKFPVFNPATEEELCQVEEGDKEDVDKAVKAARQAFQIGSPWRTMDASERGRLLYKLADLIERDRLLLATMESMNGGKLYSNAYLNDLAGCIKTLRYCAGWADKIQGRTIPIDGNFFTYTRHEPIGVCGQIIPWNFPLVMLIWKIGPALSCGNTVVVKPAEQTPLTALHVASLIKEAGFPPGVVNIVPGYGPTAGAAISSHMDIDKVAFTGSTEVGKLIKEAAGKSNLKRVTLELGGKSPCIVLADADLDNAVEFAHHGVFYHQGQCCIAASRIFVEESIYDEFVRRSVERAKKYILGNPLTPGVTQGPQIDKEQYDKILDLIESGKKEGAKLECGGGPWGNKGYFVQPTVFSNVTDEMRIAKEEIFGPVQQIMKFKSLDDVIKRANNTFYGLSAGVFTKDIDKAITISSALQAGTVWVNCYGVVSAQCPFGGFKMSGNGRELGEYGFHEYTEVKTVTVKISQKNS
# HTT ATP protect: protects HTT-Q103 PC12 cells, measured by ATP. PC12 HTT-Q103 induced, cytoprotection, ATP luminescence, 40 h. Potency, µM (highest dose often 56.4 µM), for the others: cytoprotection (ATP increase), most hits filed as activators. 230,000 tested, 0.14% active. AID 1471; also: potency is read from the fitted curve at half-maximal effect; % of control where 0% means no effect; nearly all actives have a fitted effect of over 45% in size
#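 Stable PC12 Q103-GFP cells in serum-supplemented, phenol red-free DMEM; induction by tebufenozide at 100 nM final; compound dose series; cell viability quantified luminescently from ATP.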
# HPGD block: inhibitors of human 15-hydroxyprostaglandin dehydrogenase (HPGD); P15428; purified HPGD, NADH fluorescence kinetic, PGE2 substrate; Potency, µM, for inactives: at the highest dose activity change, negative = inhibition, usual class: inhibitors; 150,000 tested, 4.3% active; AID 894; active = well fitted inhibition curve with a large enough effect, not every such curve was filed as active; inconclusive = small, poorly fitted or top-dose-only effect, or another doubt; inactive = no such curve, though single readings can be large or run the other way; also: potency is read from the fitted curve at half-maximal effect; % is scaled to controls: 0 for no effect and ±100 for the full control effect
# Target sequence (P15428 whole entry, looked up): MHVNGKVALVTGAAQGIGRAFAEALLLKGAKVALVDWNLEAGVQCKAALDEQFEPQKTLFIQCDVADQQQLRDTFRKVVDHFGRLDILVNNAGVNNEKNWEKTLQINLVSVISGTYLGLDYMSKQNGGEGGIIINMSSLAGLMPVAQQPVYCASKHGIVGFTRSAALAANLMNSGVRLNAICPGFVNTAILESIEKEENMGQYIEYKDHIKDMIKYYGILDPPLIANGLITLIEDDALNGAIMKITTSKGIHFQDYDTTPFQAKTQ
#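 20 nM HPGD preincubated 15 min at room temperature with compound in 50 mM Tris-HCl pH 8, 0.01% Tween 20. Started with 1 mM NAD+ and 30 uM prostaglandin E2; NADH fluorescence (360/450 nm) read 5 times over 30-s intervals, last minus first.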
# The depositor's hits bear a star; ? = inconclusive; / = not tested or not shown; ! = not active in a repeat; [ ] = another dose, or the depositor's remark. Unless noted, calls follow the shape of the dose curve; as a rule, active = well fitted curve in the direction sought with a large enough effect; inconclusive = small, poorly fitted or top-dose-only effect, or another doubt; inactive = no such curve, though single readings can be large; an effect the other way counts as inactive or inconclusive.
SMILES,IMPase cell inh,IMPase Li inh,HttQ103 aggreg,ALDH1A1 block,HTT ATP protect,HPGD block
Nc1ccc([N+](=O)[O-])cc1[N+](=O)[O-],/,4.9%,/,-10.5%,8.3%,-2.3%
O=Cc1cn(Cc2c(F)cccc2Cl)c2ccccc12,/,8.3%,?,3.16µM*,-27.6%,/
O=Cc1cn(CCCOc2ccccc2)c2ccccc12,/,-6.5%,?,?,/,?
COc1ccc(N2C(=O)CS(=O)C(c3ccccc3)C2=O)cc1 (stereo not given),/,2.9%,3.3%[9.22 µM],1.12µM*,-10.9%,/
C/C=C\c1ccc(OC)cc1,/,3.2%,18.8%,-5.1%,?,-0.4%
Nc1cc(Cl)c2nonc2c1[N+](=O)[O-],-4.6,21.1%,4.47µM*,20µM*,-14.7%[10 µM],?
CN[C@@H]1C[C@H](c2ccc(Cl)c(Cl)c2)c2ccccc21,12.1,23.0%,/,0.1%,-86.9%,-8.7%
CCN(CC)C(=O)c1ccc(NC(=O)c2cccc(F)c2)cc1,1.9,3.7%[38.3 µM],-5.1%,1.1%,-2.4%[10 µM],14.1µM*
CCNC(C)(C)[C@@H](SS)c1ccc(Br)cc1,/,13.9%,/,?,-19.2%[10 µM],3.16µM*
O=C(/C=C/c1ccc(Cl)cc1)N[C@@]12CCC(=O)[C@@H]3Oc4c(O)ccc5c4[C@@]31CCN(CC1CC1)C2C5,/,4.0%,/,7.4%,/,/
O=[N+]([O-])c1c(Cl)c(Cl)c(Cl)c(Cl)c1Cl,/,17.6%,/,2.1%,-22.2%,-6.6%
C=CCN1C(=O)/C(=C/c2cccs2)C(=O)NC1=S,2.8,11.2%,-0.7%,8.91µM*,34.6%[10 µM],3.16µM*
COc1ccc(N2C(=O)/C(=C/c3cccs3)C(=O)NC2=S)cc1,/,/,-0.9%[9.22 µM],/,-3.4%[10 µM],/
COc1cccc(C(=O)N2CCN(Cc3ccccn3)CC2)c1OC,6.9,-0.2%[38.3 µM],-13.0%,7.08µM*,14.0%,-10.4%
Cc1ccc(/C=C2\C(=O)NC(=S)N(c3ccc(F)cc3)C2=O)s1,/,-9.3%,3.1%,?,-27.7%,/
CC(=O)c1ccc2c(c1)C1C(Cl)C(Sc3ccccc3[N+](=O)[O-])CC1C(C(=O)O)N2 (stereo not given),4.0,37.4%,2.5%,1.78µM*,-4.8%[10 µM],?
O=C(CNC(=O)c1ccccc1Cl)Nc1ccc(Br)cc1C(=O)c1ccccc1,1.8,16.1%,-9.9%,-5.0%,17.4%[10 µM],28.2µM*
N[C@]1(C(=O)O)CC[C@@H](C(=O)O)C1,/,/,/,/,-7.3%[1.9 µM],/
CC[n+]1c(-c2ccccc2)c2cc(N)ccc2c2ccc(N)cc21,/,28.5%,14.1µM*,-7.9%,-155.5%,35.5µM*!
Cc1cccc(N2C(=O)NC(=O)/C(=C\c3cnc(-c4ccccc4)nc3)C2=O)c1,7.4,6.3%,2.1%,11.2µM*,25.2%[10 µM],25.1µM*
c1ccc(P(c2ccccc2)c2ccccc2)cc1,/,27.1%,/,/,1.0%,/
COc1cccc2c1C(=O)c1c(O)c3c(c(O)c1C2=O)C[C@@](O)(C(=O)CO)C[C@@H]3O[C@H]1C[C@H](N)[C@H](OC2CCCCO2)[C@H](C)O1 (stereo not given in full),/,/,3.98µM*,/,-80.3%,/
O=C(CN1CCCCC1)NCC(=O)Nc1ccc(Br)cc1C(=O)c1ccccc1,-1.1,-27.9%[38.3 µM],-0.3%,9.7%,0.4%,28.2µM*
Cc1cc(C)cc(N2C(=O)NC(=O)/C(=C\c3cccn3-c3ccccc3)C2=O)c1,/,17.8%,28.2µM*,-7.5%,-3.4%[10 µM],7.08µM*
COC(=O)CSc1nc2sc3c(c2c(=O)n1C1CCCCC1)CCN(C)C3,9.4,19.8%[38.3 µM],11.8%[9.22 µM],?,10.3%,?
SMILES,IMPase cell inh,IMPase Li inh,HttQ103 aggreg,ALDH1A1 block,HTT ATP protect,HPGD block
CCNCC,/,-0.9%,/,4.3%,27.7%,-3.2%
O=C1c2ccccc2C(=O)c2ccccc21,/,0.1%,20.9%,1.3%,-9.8%,-5.2%
CCCN1CCCC(c2cccc(O)c2)C1 (stereo not given),/,9.3%,/,-2.0%,/,3.4%
O=C1NC(=O)N(c2ccc(F)cc2)C(=O)/C1=C/c1ccc(N2CCOCC2)cc1,/,-0.1%,-3.6%,3.98µM*,0.5%,/
COC(=O)C1=Nc2ccccc2/C1=C\c1c(O)n(C)c(=O)n(C)c1=O,/,/,-16.5%[9.22 µM],/,-9.0%[10 µM],/
O=c1c2ccccc2nc(SCC2CCCCO2)n1-c1ccccc1 (stereo not given),/,6.8%,?,17.8µM*,-49.0%[10 µM],-7.7%
Cc1ccc(C2(c3ccc(C)c(O)c3C)CCN(C)CC2)c(C)c1O,/,0.2%,/,-1.6%[13.5 µM],-0.3%[10 µM],-7.7%
CCN(CC)c1ccc(/C=C2\C(=O)NC(=O)N(CC3CCCO3)C2=O)cc1 (stereo not given),/,-1.4%,-11.6%,0.251µM*,31.2%[10 µM],25.1µM*
CN[C@@H]1C[C@@]2(C)O[C@@H]([C@@H]1OC)n1c3ccccc3c3c4c(c5c6ccccc6n2c5c31)C(=O)NC4,/,-14.0%,/,?,-195.9%,/
C[C@H]1CC[C@@]2(NC1)O[C@@H]1C[C@@H]3[C@@H]4CC=C5C[C@@H](O)CC[C@]5(C)[C@@H]4CC[C@]3(C)[C@H]1[C@@H]2C,/,12.9%,/,9.1%[13.5 µM],-13.0%[10 µM],-6.2%
C[C@H]1CC[C@@H]2[C@@H](C)[C@H]3[C@H](C[C@H]4[C@@H]5CC=C6CC(O[C@@H]7O[C@H](CO)[C@H](O)[C@H](O[C@@H]8O[C@H](CO)[C@@H](O)[C@H](O)[C@H]8O)[C@H]7O[C@H]7O[C@@H](C)[C@H](O)[C@@H](O)[C@H]7O)CC[C@]6(C)[C@H]5CC[C@]34C)N2C1 (stereo not given in full),/,38.0%,22.4µM*,22.4µM*,-101.8%,-4.2%
CN(C)c1ccc(/C=C2/C(=O)NC(=O)N(Cc3ccco3)C2=O)cc1,/,6.9%,-18.4%,1µM*,-19.3%[10 µM],10µM*
CN1C(=O)C(=Cc2ccccc2OCc2ccc(C(=O)O)cc2)C(=O)N(C)C1=O,/,-2.8%,1.9%,6.0%,-15.9%,/
C[C@@H]1CC[C@@H]2N(C1)C[C@H]1[C@@](O)([C@H](O)C[C@]3(O)[C@H]4CC[C@H]5[C@]6(O)O[C@]4(C[C@]13O)[C@@]5(C)CC[C@@H]6O)[C@@]2(C)O,/,-6.9%,/,12.7%[13.5 µM],-21.6%[10 µM],-7.1%
CNc1ccc2oc(C[C@H]3O[C@]4(CC[C@H]3C)O[C@H]([C@H](C)C(=O)c3ccc[nH]3)[C@H](C)C[C@H]4C)nc2c1C(=O)O,8.6,7.2%,/,?,-57.6%,?
Cc1ccc(S(=O)(=O)Nc2cc(C(=O)N3CCC4(CC3)OCCO4)ccc2N2CCCCC2)cc1,8.3,36.9%[38.3 µM],-7.8%,3.98µM*,-36.4%,-25.3%
Oc1ccc2c3c1O[C@H]1c4[nH]c5c(c4C[C@@]4(O)[C@@H](C2)N(CC2CC2)CC[C@]314)C[C@]1(O)[C@H]2Cc3ccc(O)c4c3[C@@]1(CCN2CC1CC1)[C@@H]5O4,2.6,19.6%,/,-4.0%,0.6%,-2.9%
O=C(c1ccc(CNS(=O)(=O)c2ccccc2)cc1)N1CCC2(CC1)OCCO2,-0.2,-23.3%[38.3 µM],?,8.91µM*,-38.1%,?
Oc1ccc(/C=N/NP(=S)(c2ccccc2)c2ccccc2)c(O)c1O,5.8,31.9%[38.3 µM],14.3%,11.2µM*,11.1%,22.4µM*
O=C1C=Cc2ccccc2C1=O,/,2.2%,-3.3%,14.1µM*,/,7.94µM*
Cc1ccc(/C=C2\C(=O)NC(=S)N(c3ccccc3F)C2=O)s1,-11.2,33.7%,0.0%,8.91µM*,-11.2%[10 µM],2.24µM*
CN(C)CCCc1c[nH]c2ccccc12,/,1.1%,/,2.7%[13.5 µM],9.4%[10 µM],-7.5%
COc1ccc(CC2NC[C@H](O)[C@H]2OC(C)=O)cc1 (stereo not given in full),/,2.2%,/,-2.0%,-246.6%,-2.5%
COc1cc(/C=C(/C)[N+](=O)[O-])ccc1OCc1ccccc1Cl,/,18.4%,1.2%,2.82µM*,-14.1%[10 µM],10µM*
